PubChem BioAssay (NCI)
“And” between values parts separate entries of the source, which are not always exact repeats. Identical values can stand only once. Compounds without any hit were thinned out: in the full panel of roughly 83,000, 20% have a hit.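 Values shown are percent growth following 48 h exposure of cells in 96-well plates to a single concentration of compound; below 10 was considered active.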 The source made the active and inactive calls.

Tests used:
Assay in all cases: NCI-60 one-dose screen, 48 h (100 = growth as untreated, 0 = no growth, -100 = all killed)
Conditions in all cases: 10 µM unless noted
[1] = tested on: NCI-H23 lung
[2] = tested on: NCI-H226 lung
[3] = tested on: NCI-H322M lung
[4] = tested on: HOP-62 NSCLC
[5] = tested on: NCI-H460 lung
[6] = tested on: HOP-92 NSCLC
[7] = tested on: NCI-H522 lung
[8] = tested on: A549/ATCC NSCLC
[9] = tested on: 786-0 renal
[10] = tested on: COLO 205 colon
[11] = tested on: DU-145 prostate
[12] = tested on: K-562 leukemia
[13] = tested on: MALME-3M melanoma
[14] = tested on: MDA-MB-231 breast
[15] = tested on: RXF 393 renal
[16] = tested on: SF-268 CNS
[17] = tested on: SF-295 CNS
[18] = tested on: SF-539 CNS
[19] = tested on: UACC-257 melanoma
[20] = tested on: M14 melanoma

Measured: growth

CCCC[C@H]1C(=O)O[C@H](C)[C@H](NC(=O)c2cccc(NC=O)c2O)C(=O)O[C@@H](C)[C@@H]1OC(=O)CC(C)C
active: [15] 6.91% | [17] 9.04%
inactive: [1] 42% | [2] 44.1% | [3] 66.3% | [4] 48.4% | [5] 19.9% | [6] 32.9% | [7] 51.2% | [8] 11.5% | [9] 44.8% | [10] 42.2% | [11] 85.9% | [12] 26.4% | [13] 44% | [14] 58.7% | [16] 46.6% | [18] 39.3% | [19] 42.8%

CCCCn1c(=O)c(C(=O)NCc2ccccc2Cl)c(O)c2ccccc21
inactive: [1] 54.1% | [2] 63% | [3] 75.2% | [4] 76.9% | [5] 67.6% | [6] 66.9% | [7] 73.4% | [8] 58% | [9] 52.2% | [10] 92.8% | [11] 84.6% | [12] 42.3% | [13] 98% | [14] 88.7% | [15] 87.7% | [16] 80.8% | [17] 51.8% | [18] 97.4% | [19] 80.9%

COc1cc2c(cc1OC)-c1c3c(cc4c1[C@@H](C2)N(C)CC4)OCO3
inactive: [1] 51.3% | [2] 51% | [3] 36.9% | [4] 44.3% | [5] 17.3% | [8] 53.3% | [9] 40.2% | [10] 31.4% | [11] 45.3% | [12] 13.1% | [13] 54.3% | [14] 55.1% | [15] 35.2% | [16] 50.5% | [17] 51.6% | [18] 34.1% | [19] 35.5%
active: [6] 6.02% | [7] 5.61%

O=Cc1cn(Cc2ccccc2)c2ccccc12
inactive: [1] 80.1% | [2] 28.2% | [3] 86% | [4] 65.8% | [5] 20.9% | [6] 74.4% | [7] 121% | [8] 76.6% | [9] 87.6% | [10] 15.4% | [11] 108% | [12] 53.3% | [13] 127% | [14] 92.7% | [15] 67.6% | [16] 104% | [17] 99.5% | [18] 95.1% | [19] 37.8% | [20] 117%

Nc1cccnc1
inactive: [1] 109% | [2] 107% | [3] 105% | [4] 104% | [5] 115% | [6] 101% | [7] 91.6% | [8] 106% | [9] 109% | [10] 115% | [11] 125% | [12] 105% | [13] 120% | [14] 110% | [15] 126% | [16] 108% | [17] 122% | [18] 113% | [19] 82.9% | [20] 113%

O=C1CN2CCC1CC2
inactive: [1] 101% | [2] 96.8% | [3] 99.3% | [4] 93.5% | [5] 115% | [6] 106% | [7] 90.3% | [8] 92.7% | [9] 88.9% | [10] 116% | [11] 103% | [12] 93.9% | [13] 102% | [14] 108% | [15] 111% | [16] 99% | [17] 99.9% | [18] 97.8% | [19] 109% | [20] 104%

CC12CCC3C(CCC4CC(O)CCC43C)C1CCC2=O (centres undefined)
active: [19] -10.3%
inactive: [1] 98.4% | [2] 98.1% | [3] 102% | [4] 95.8% | [5] 100% | [6] 74.5% | [7] 61.9% | [8] 94.2% | [9] 78.1% | [10] 130% | [11] 103% | [12] 103% | [13] 102% | [14] 111% | [15] 133% | [16] 116% | [17] 94.8% | [18] 99.1% | [20] 98.8%

CSc1cc(/C=C(\C)[C@@H]2C[C@@H]3O[C@]3(C)CCC[C@H](C)[C@H](O)[C@@H](C)C(=O)C(C)(C)[C@@H](O)CC(=O)O2)n(CCNC(=O)OC(C)(C)C)n1
inactive: [1] 61.4% | [2] 82.7% | [3] 77.2% | [4] 68.7% | [5] 29.6% | [6] 70.3% | [7] 63.1% | [8] 55.2% | [9] 66.6% | [10] 30.5% | [11] 58% | [12] 36.4% | [13] 78.7% | [14] 63.8% | [15] 63.6% | [16] 70.6% | [17] 73.5% | [18] 54% | [19] 91.9%

O=CC1(c2ccccc2)CCN(Cc2ccccc2)CC1
inactive: [1] 101% | [2] 98.2% | [3] 105% | [4] 112% | [5] 110% | [6] 97.3% | [7] 105% | [8] 95.4% | [9] 108% | [10] 109% | [11] 106% | [12] 105% | [13] 105% | [14] 104% | [15] 115% | [16] 99.6% | [17] 99% | [18] 106% | [19] 99.5% | [20] 98.8%

C[C@]12CC[C@H]3[C@@H](CC=C4c5nc(-c6ccc(Br)cc6)sc5CC[C@@]43C)[C@@H]1CC[C@@H]2O
inactive: [1] 88.4% | [2] 100% | [3] 94.7% | [4] 106% | [5] 106% | [6] 130% | [7] 97.5% | [8] 106% | [9] 45% | [10] 119% | [11] 108% | [12] 76.7% | [13] 103% | [14] 89.5% | [16] 90.2% | [17] 63.5% | [19] 114% | [20] 90.5%
active: [15] 3.87% | [18] 9.53%

COC(=O)C1=CCCN(C)C1
inactive: [1] 104% and 101% | [2] 100% and 101% | [3] 96.2% and 82.7% | [4] 109% | [5] 110% and 106% | [6] 76.9% | [7] 96.8% and 73.1% | [8] 101% | [9] 100% and 101% | [10] 114% and 121% | [11] 111% and 112% | [12] 93.2% and 104% | [13] 96.2% and 109% | [14] 115% and 107% | [15] 102% and 106% | [16] 116% and 104% | [17] 97.9% and 98.3% | [18] 103% and 109% | [19] 96.8% | [20] 98% and 100%

CCN1C(=O)CC(=O)N(CC)C1=S
inactive: [1] 82% | [2] 103% | [3] 102% | [4] 172% | [5] 107% | [6] 92.1% | [7] 84.1% | [8] 109% | [9] 97.6% | [10] 115% | [11] 122% | [12] 107% | [13] 95.8% | [14] 107% | [15] 100% | [16] 101% | [17] 111% | [18] 96.9% | [19] 102%

CC1(C)C=Cc2c(ccc3c2[N+]([O-])=C2C3=C[C@@]34NC(=O)[C@]5(CCCN5C3=O)C[C@@H]4C2(C)C)O1
inactive: [1] 63.2% | [2] 84.5% | [3] 67.5% | [4] 54.5% | [5] 26.9% | [6] 73.4% | [7] 25.6% | [8] 54.7% | [9] 42.1% | [10] 35.2% | [11] 43.3% | [13] 82.9% | [14] 48.5% | [15] 32.8% | [16] 53.7% | [17] 52.2% | [18] 51.2% | [19] 68.9% | [20] 61.6%
active: [12] 9.2%

Cc1cc[c-]cc1.Fc1c[c-]c(-c2ccccn2)c(F)c1.N#CCC[PH+](CCC#N)c1ccccc1.[Pt+2]
inactive: [1] 34.3% | [2] 72.3% | [3] 79.4% | [4] 116% | [5] 43.1% | [6] 16.3% | [7] 16% | [8] 50.5% | [9] 48.9% | [10] 12.5% | [11] 57.6% | [12] 11.6% | [14] 13.7% | [16] 46% | [17] 85.2% | [18] 48.3% | [19] 62.4%
active: [13] 0.385% | [15] -36%
